The values below come from PubChem BioAssay AID896 (National Center for Advancing Translational Sciences (NCATS), 2007).

Each structure is given as a SMILES string. The list shows a part of the results. Inconclusive results are not listed.

A short description of the experiment: Confirmation Concentration-Response Assay for Allosteric/Competitive Inhibitors of Caspase-1. Particulars: purified caspase-1, fluorogenic substrate cleavage; compound fluorescence baseline read; at 57.5 µM. The source says: NIH Molecular Libraries Screening Centers Network [MLSCN]
NIH Chemical Genomics Center [NCGC]
PI Name: Dr. James Wells,
Dr. Enrique Perez-Paya, Dr.Janice Williams, Dr. Dennis Wolan, a person
The caspases (Cysteine Aspartyl Protease) comprise a related family of 14 dimeric proteases that are critical mediators of apoptosis (programmed cell death) and inflammation. The caspases represent an important class of drug targets for stroke, ischemia, cancer and inflammatory diseases. […] One goal of this project was to identify compounds that act as allosteric inhibitors via stabilizing the procaspase form of the enzyme. […]
The biochemical assay was configured using purified caspase 1 at a high enzyme concentration to promote formation of the homodimers and thus facilitate the identification of allosteric inhibitors. […] After initiation of the assay with substrate the plates were rapidly read using an automated robotic system (Kalypsys, Inc.) to maintain consistent timing. […] Product formation was also measured after 1 hour. […]
Caspase 1 was prepared in buffer (50 mM HEPES pH 7.5, 50 mM KCl, 200 mM NaCl, 10 mM DTT, 0.1% CHAPS) at a concentration of 66.6 nM and 3 uL was dispensed to all wells using black solid Kalypsys 1536-well plates. […] The plates were then exposed using 405 nm excitation/520 nm emission filters for 4 sec and read at 20 sec intervals for 3 min. […]
As to `Cc1nc2c(C(=O)NCc3ccc4c(c3)OCO4)c[nH]n2c(=O)c1Cc1ccccc1F`, the baseline fluorescence was -1.24%.
